Consider 43 sequences from publication PMC10726135, “HNF4α isoforms regulate the circadian balance between carbohydrate and lipid metabolism in the liver”.

Whole data set: some 18,000 sequences, median “log2 normalized intensity” near 0.39, cut for the highest 2% near 6.6. Only a selection was taken, and the highest values are over-represented in it overall.

The target of this assay is T1, HNF4alpha2 (COS-7 nuclear extract) (Homo sapiens, UniProt P41235 1-474).
T1 sequence: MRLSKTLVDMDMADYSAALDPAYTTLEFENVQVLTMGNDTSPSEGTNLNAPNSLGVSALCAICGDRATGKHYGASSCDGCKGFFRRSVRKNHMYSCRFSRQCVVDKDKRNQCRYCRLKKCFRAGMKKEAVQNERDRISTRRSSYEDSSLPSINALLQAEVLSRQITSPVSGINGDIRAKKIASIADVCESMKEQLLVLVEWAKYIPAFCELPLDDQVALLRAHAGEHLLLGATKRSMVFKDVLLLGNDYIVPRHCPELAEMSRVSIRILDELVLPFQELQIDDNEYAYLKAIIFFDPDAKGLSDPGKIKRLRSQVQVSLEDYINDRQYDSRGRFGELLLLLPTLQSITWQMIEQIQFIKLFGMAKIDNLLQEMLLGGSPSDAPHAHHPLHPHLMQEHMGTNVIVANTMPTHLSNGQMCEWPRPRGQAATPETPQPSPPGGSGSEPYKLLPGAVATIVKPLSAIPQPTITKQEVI
Briefly: protein-binding microarray; COS-7 nuclear extract on double-stranded Agilent 4x180k PBM; binding buffer, salt, pH and temperature not given in the material; high values mean tight binding. Conditions: chain copies: 2; label: 3' end of strand 1 on the slide; dsDNA, one strand shown. The gist of the method: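 The binding signal is Agilent software's gProcessedSignal after background correction and normalization. Arrays were a custom Agilent SurePrint G3 4x180k design of double-stranded ~60-nt oligonucleotides with ~44,000 test sequences in quadruplicate, probed with nuclear extracts of COS-7 cells transiently expressing a human HNF4α isoform. Scans were made at 2-µm resolution on an Agilent G2565CA scanner.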
In the case of “CCCCCCACCCCACACACACACAGCATTCCAGCCTAGGGAGATTAGAGTATCGGTCGA”, the binding signal is 5.05 log2 normalized intensity. As to “AAGGTGTATGTGGACTTTCAACTGCAGGGGGCCTAGGGAGATTAGAGTATCGGTCGA”, the binding signal is 3.47 log2 normalized intensity. To “CCTTTTTGGAATGTGTTTGCATGACTCATAGCCTAGGGAGATTAGAGTATCGGTCGA” belongs 1.77 log2 normalized intensity; to “CCTCCATTAACTAACCTTTGAACCAGATGGGCCTAGGGAGATTAGAGTATCGGTCGA”, 4.77 log2 normalized intensity.

As to “AGGACTTTGGACCGTCTTGTGGATCCTTGGGCCTAGGGAGATTAGAGTATCGGTCGA”, the binding signal turned out to be 4.73 log2 normalized intensity.

Consider “GGGCACCGCCTCCACACCCCAGCCTGCCCTGCCTAGGGAGATTAGAGTATCGGTCGA”, for which the binding signal came to 3.1 log2 normalized intensity. Under “CTCTTTGGTGCAAAGGTCAGGACAAGGCTCGCCTAGGGAGATTAGAGTATCGGTCGA” stands 4.3 log2 normalized intensity; under “TCCTGGAACTCTGACCTTTGCCCCCAGCCTGCCTAGGGAGATTAGAGTATCGGTCGA”, 9.67 log2 normalized intensity.

With “GTCCCAGGGCAAAGGTCACCAGCTAAGCTGGCCTAGGGAGATTAGAGTATCGGTCGA”, the binding signal was 5.83 log2 normalized intensity. Under “GTGGCTACCTGTGCAGATATTTAACCTTTGGCCTAGGGAGATTAGAGTATCGGTCGA” stands 4.11 log2 normalized intensity.

Take “CTTCCCAGCTGCTGGTCAAAGGGCATTACTGCCTAGGGAGATTAGAGTATCGGTCGA”: the binding signal was found to be 4.94 log2 normalized intensity. To “CCAGTGAGACCCATTTTGGACTTTGACCTCGCCTAGGGAGATTAGAGTATCGGTCGA” belongs 11.9 log2 normalized intensity; to “CCCCTCAGTTTTTCTCTTTTGACCTTTGGAGCCTAGGGAGATTAGAGTATCGGTCGA”, 8.9 log2 normalized intensity; to “ATATTCACTATCTGATCCTTTACAGAGATAGCCTAGGGAGATTAGAGTATCGGTCGA”, -0.305 log2 normalized intensity. Turning to “TTGTTCAATAAGCAATACATTGAACTTTGAGCCTAGGGAGATTAGAGTATCGGTCGA”, the binding signal came to 7.41 log2 normalized intensity. To “CATGTTGAGTGGAATATGAGGTCAGGGTTCGCCTAGGGAGATTAGAGTATCGGTCGA” belongs 2.71 log2 normalized intensity; to “ACCTTTGCCTTCTTGACATCTCTCTCTGCAGCCTAGGGAGATTAGAGTATCGGTCGA”, 1.17 log2 normalized intensity.

Turning to “GACCTGTCTTCCTGGTGACCTTTGTTTGGTGCCTAGGGAGATTAGAGTATCGGTCGA”, the binding signal amounted to 4.94 log2 normalized intensity. Under “CAAACAGACCTCCCCCAACTTACTTAGTGGGCCTAGGGAGATTAGAGTATCGGTCGA” stands 1.85 log2 normalized intensity; under “AACCTTTGCCCCAGCTGTCACCCAGCCAGAGCCTAGGGAGATTAGAGTATCGGTCGA”, 3.68 log2 normalized intensity; under “CGGGAGGCAAGATAAGGGTAATCACCCCCAGCCTAGGGAGATTAGAGTATCGGTCGA”, 2.34 log2 normalized intensity. For “AGCTGTGTGCTCCTGTAGAATGACCCCCTGGCCTAGGGAGATTAGAGTATCGGTCGA”, the binding signal stood at 5.17 log2 normalized intensity.

Consider “CCTTTCATGTACTGTTCAGTTCCTATTTCAGCCTAGGGAGATTAGAGTATCGGTCGA”, for which the binding signal was found to be 1.72 log2 normalized intensity.

“TCCCCGTCACCCTCCCCGCCACCCCCCAGAGCCTAGGGAGATTAGAGTATCGGTCGA”: the binding signal is 7.45 log2 normalized intensity. To “GTCAAACCTTTGACCCTTTATAATCCCCTAGCCTAGGGAGATTAGAGTATCGGTCGA” belongs 4.25 log2 normalized intensity; to “CAGCCTTTGGACTTTGAACTGCAACATCAGGCCTAGGGAGATTAGAGTATCGGTCGA”, 8.26 log2 normalized intensity; to “AAGTATCTCGGTCAAACCTTTGACCCTTTAGCCTAGGGAGATTAGAGTATCGGTCGA”, 6.7 log2 normalized intensity. Take “TCTTTTTGCCACTAGGGGTCACTGTCACATGCCTAGGGAGATTAGAGTATCGGTCGA”: the binding signal is 2.7 log2 normalized intensity. Under “ACCCCAAAACCCCCAAAGGTGAGTAGGGCCGCCTAGGGAGATTAGAGTATCGGTCGA” stands 2.67 log2 normalized intensity; under “AATTCTCATGGAGGACTTTGGCCTTTTGTGGCCTAGGGAGATTAGAGTATCGGTCGA”, 5.77 log2 normalized intensity; under “CAAAACTTTAGGACTTTGAACCTTGGGTCTGCCTAGGGAGATTAGAGTATCGGTCGA”, 7.13 log2 normalized intensity.

Consider “GGCCCATTTTCCCATGGTCTGTAGAAGGCGGCCTAGGGAGATTAGAGTATCGGTCGA”, for which the binding signal was 0.306 log2 normalized intensity. As to “CTAGGCAATCCCATGACCTTTGTACTAATGGCCTAGGGAGATTAGAGTATCGGTCGA”, the binding signal stood at 7.57 log2 normalized intensity. Turning to “GTGCTTGGACCTGCTCTGTTTTCTTTCGGTGCCTAGGGAGATTAGAGTATCGGTCGA”, the binding signal was determined as 1.49 log2 normalized intensity. “TGTGAAGAGTGTGGACTTTCACCTCCACCAGCCTAGGGAGATTAGAGTATCGGTCGA”: the binding signal is 6.06 log2 normalized intensity. For “GGGGTCTGGTTTCTAGGTAGATAAGGGAGTGCCTAGGGAGATTAGAGTATCGGTCGA”, the binding signal turned out to be 1.29 log2 normalized intensity. For the sequence “TAAGACTAACCTTTGACCATCCACGGATGCGCCTAGGGAGATTAGAGTATCGGTCGA”, the binding signal came to 4.62 log2 normalized intensity. To “CCCCGCCTTGGCCTCCCGGAGAGGCCCCGCGCCTAGGGAGATTAGAGTATCGGTCGA” belongs 2.49 log2 normalized intensity. Under “TGAGACTTTGGACTTTTGAACTAAGGCTGGGCCTAGGGAGATTAGAGTATCGGTCGA” stands 4.72 log2 normalized intensity; under “TGCAGTATGCCCCCCCACCCCACACACACAGCCTAGGGAGATTAGAGTATCGGTCGA”, 6.7 log2 normalized intensity; under “TTTTTTTTCTTAATTGCCCTTTGCCCTTTGGCCTAGGGAGATTAGAGTATCGGTCGA”, 8.54 log2 normalized intensity. Under “GTCTTAGGGACTAAGCTTGTAGACCAAGGAGCCTAGGGAGATTAGAGTATCGGTCGA” stands 0.172 log2 normalized intensity. Take “GAATGCAACCACACCAACATGGACTTTGTCGCCTAGGGAGATTAGAGTATCGGTCGA”: the binding signal came to 6.09 log2 normalized intensity.
